A short description of experiment [1]: NCI Yeast Anticancer Drug Screen. Data for the rad50 strain (AID 155).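 Note: 0% = growth of vehicle-only cultures of the same strain.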 As to conditions: S. cerevisiae rad50 strain growth inhibition, active compounds read high. Summed up: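 Relative growth inhibition (compound vs vehicle) was measured in yeast with a defined repair-gene alteration.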
Experiment [2] in a line: NCI Yeast Anticancer Drug Screen. Data for the mec2-1 strain (AID 157). As to conditions: S. cerevisiae mec2-1 strain, active compounds read high. Summed up: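 Using mec2-1 yeast: add compound, measure growth, express inhibition versus vehicle-treated cultures.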
The nature of experiment [3]: NCI Yeast Anticancer Drug Screen. Data for the sgs1 mgt1 strain (AID 161).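 Note: 0% = growth of cultures given vehicle only.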 The note with it: S. cerevisiae sgs1 mgt1 strain, active compounds read high. Summed up:
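Percent growth inhibition was derived by comparing compound-exposed mutant yeast with vehicle-exposed cultures. The strain carries alterations in DNA damage repair.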

A short description of experiment [4]: NCI Yeast Anticancer Drug Screen. Data for the cln2 rad14 strain (AID 165).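 Note: 0% = growth equal to vehicle treated cultures.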 The note with it: S. cerevisiae cln2 rad14 strain, active compounds read high. Summed up: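 Yeast strain cln2 rad14, bearing defects in cell cycle control and DNA repair, serves as the test system; values reflect growth inhibition compared with vehicle.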
The nature of experiment [5]: NCI Yeast Anticancer Drug Screen. Data for the bub3 strain (AID 167). The note with it: S. cerevisiae bub3 mutant strain, active compounds read high. The method, boiled down:
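Screening used yeast with an engineered genetic alteration affecting cell cycle control. Compound-exposed cultures were compared with vehicle cultures, and reduced growth was taken as inhibition.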

The nature of experiment [6]: NCI Yeast Anticancer Drug Screen. Data for the mlh1 rad18 strain (AID 175). The note with it: S. cerevisiae mlh1 rad18 strain growth inhibition, active compounds read high. The method, boiled down: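 Steps: expose repair-defective yeast to compound; measure growth; express inhibition against vehicle-treated controls.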
[7] abbreviates: at 5.0 µM (retest, dose inferred, filed as 0.5).
Setting [8] is: at 50.0 µM (retest, dose inferred, filed as 5.0).

This is part of a sample that, as a whole, favours compounds with a hit. Of some 79,000 tested, about 15% had one in any assay. Unmarked numbers belong to inactive results. The source made the active and inactive calls. Cut-off read from the data, not from the text of the source: active = growth inhibition above about 70%; inactive = the rest.

For `CCCCCCCCCCCCCCCCCC[n+]1ccc(C(C)CC)cc1` (configuration not stated), the growth inhibition is 1% in experiment [1] (setting [7]); 96% (active) in experiment [1] (setting [8]); 99.3% (active) in experiment [1] (at 50.0 µM); 12% in experiment [2] (setting [7]); 98% (active) in experiment [2] (setting [8]); 99.6% (active) in experiment [2] (at 50.0 µM). The growth inhibition in experiment [3] (setting [7]) was 18%; in experiment [3] (setting [8]) it was 97% (active); in experiment [3] (at 50.0 µM), 99.2% (active); in experiment [4] (setting [7]), 16%; in experiment [4] (setting [8]), 87% (active); in experiment [4] (at 50.0 µM), 99.1% (active). Further, the growth inhibition in experiment [5] (setting [7]) is 29%; in experiment [5] (setting [8]), 96% (active); in experiment [5] (at 50.0 µM), 99.2% (active); in experiment [6] (setting [7]), 6%; in experiment [6] (setting [8]) it was 97% (active); in experiment [6] (at 50.0 µM) it was 99.2% (active).

For `CN(C(=O)C(Cl)Cl)c1ccc(-c2csc(-c3ccccc3)n2)cc1`, the growth inhibition in experiment [1] (setting [7]) is 5%; in experiment [1] (setting [8]), 12%; in experiment [1] (at 50.0 µM) it was 12.9%; in experiment [2] (setting [7]) it was 10%; in experiment [2] (setting [8]), -1%; in experiment [2] (at 50.0 µM), 33.9%. In addition, the growth inhibition is 6% in experiment [3] (setting [7]); 20% in experiment [3] (setting [8]); -7.4% in experiment [3] (at 50.0 µM); -2% in experiment [4] (setting [7]); -3% in experiment [4] (setting [8]); 95.8% (active) in experiment [4] (at 50.0 µM). For the same compound, the growth inhibition in experiment [5] (setting [7]) is 2%; in experiment [5] (setting [8]), 22%; in experiment [5] (at 50.0 µM) it was 97% (active); in experiment [6] (setting [7]), 4%; in experiment [6] (setting [8]), 7%; in experiment [6] (at 50.0 µM), 22.4%.

Regarding `Cc1cccc(C)c1NC(=O)/C(Cl)=C(/Cl)C(=O)O`, the growth inhibition was 66% in experiment [1] (setting [7]); 98% (active) in experiment [1] (setting [8]); 91.2% (active) in experiment [1] (at 50.0 µM); 67% in experiment [2] (setting [7]); 99% (active) in experiment [2] (setting [8]); 86.2% (active) in experiment [2] (at 50.0 µM). Further, the growth inhibition in experiment [3] (setting [7]) was 82% (active); in experiment [3] (setting [8]), 98% (active); in experiment [3] (at 50.0 µM), 88% (active); in experiment [4] (setting [7]), 47%; in experiment [4] (setting [8]), 81% (active); in experiment [4] (at 50.0 µM), 82.8% (active). In addition, the growth inhibition is 85% (active) in experiment [5] (setting [7]); 99% (active) in experiment [5] (setting [8]); 90% (active) in experiment [5] (at 50.0 µM); 63% in experiment [6] (setting [7]); 99% (active) in experiment [6] (setting [8]); 93.8% (active) in experiment [6] (at 50.0 µM).

As to `O=C(CC(=O)c1ccccc1)CC(=O)c1cccc(Cl)c1`, the growth inhibition in experiment [1] (setting [7]) was -1%; in experiment [1] (setting [8]), 87% (active); in experiment [1] (at 50.0 µM) it was 81.1% (active); in experiment [2] (setting [7]) it was 5%; in experiment [2] (setting [8]), 89% (active); in experiment [2] (at 50.0 µM) it was 65%. In addition, the growth inhibition in experiment [3] (setting [7]) is -1%; in experiment [3] (setting [8]), 87% (active); in experiment [3] (at 50.0 µM) it was 76.2% (active); in experiment [4] (setting [7]), -9%; in experiment [4] (setting [8]), 77% (active); in experiment [4] (at 50.0 µM), 18.4%. Moreover, the growth inhibition in experiment [5] (setting [7]) was 8%; in experiment [5] (setting [8]), 94% (active); in experiment [5] (at 50.0 µM) it was 78.5% (active); in experiment [6] (setting [7]), 4%; in experiment [6] (setting [8]), 93% (active); in experiment [6] (at 50.0 µM) it was 85.2% (active).

For `NC(N)=Nc1ccc(Cc2ccc(N=C(N)N)cc2)cc1`, the growth inhibition is 0% in experiment [1] (setting [7]); -3% in experiment [1] (setting [8]); -33.2% in experiment [1] (at 50.0 µM); 0% in experiment [2] (setting [7]); -4% in experiment [2] (setting [8]); -58% in experiment [2] (at 50.0 µM). Further, the growth inhibition is 2% in experiment [3] (setting [7]); 0% in experiment [3] (setting [8]); -17.9% in experiment [3] (at 50.0 µM); 3% in experiment [4] (setting [7]); 2% in experiment [4] (setting [8]); 45% in experiment [4] (at 50.0 µM). Also, the growth inhibition in experiment [5] (setting [7]) is 3%; in experiment [5] (setting [8]) it was 2%; in experiment [5] (at 50.0 µM) it was -10.2%; in experiment [6] (setting [7]), -6%; in experiment [6] (setting [8]), -4%; in experiment [6] (at 50.0 µM) it was -39%.

For `CC(C)(C)C(=O)Nc1ccc2c(c1)C(=O)c1ccccc1C2=O`, the growth inhibition in experiment [1] (setting [7]) was 62%; in experiment [1] (setting [8]) it was 96% (active); in experiment [1] (at 50.0 µM), 82% (active); in experiment [2] (setting [7]), 44%; in experiment [2] (setting [8]), 85% (active); in experiment [2] (at 50.0 µM), 79.2% (active). For the same compound, the growth inhibition in experiment [3] (setting [7]) is 44%; in experiment [3] (setting [8]), 91% (active); in experiment [3] (at 50.0 µM), 80.7% (active); in experiment [4] (setting [7]), 38%; in experiment [4] (setting [8]), 75% (active); in experiment [4] (at 50.0 µM), 83.2% (active). The growth inhibition in experiment [5] (setting [7]) was 46%; in experiment [5] (setting [8]), 71% (active); in experiment [5] (at 50.0 µM), 87.5% (active); in experiment [6] (setting [7]), 62%; in experiment [6] (setting [8]) it was 96% (active); in experiment [6] (at 50.0 µM), 86.5% (active).

For `Cc1ccc(S(=O)(=O)NNc2nc(N(C)C)nc(N(C)C)n2)cc1`, the growth inhibition in experiment [1] (setting [7]) is 1%; in experiment [1] (setting [8]), 7%; in experiment [1] (at 50.0 µM), 9.15%; in experiment [2] (setting [7]), 7%; in experiment [2] (setting [8]) it was 14%; in experiment [2] (at 50.0 µM), 5.4%. Moreover, the growth inhibition in experiment [3] (setting [7]) was 3%; in experiment [3] (setting [8]) it was 13%; in experiment [3] (at 50.0 µM), 5.5%; in experiment [4] (setting [7]), 4%; in experiment [4] (setting [8]), 4%; in experiment [4] (at 50.0 µM), 52.2%. Also, the growth inhibition is -1% in experiment [5] (setting [7]); 4% in experiment [5] (setting [8]); 4.4% in experiment [5] (at 50.0 µM); 2% in experiment [6] (setting [7]); 8% in experiment [6] (setting [8]); 3.85% in experiment [6] (at 50.0 µM).

In the case of `O=C(O)/C(=C/c1ccc(Cl)cc1)c1ccccc1`, the growth inhibition in experiment [1] (setting [7]) was -5%; in experiment [1] (setting [8]), 23%; in experiment [1] (at 50.0 µM), 4.7%; in experiment [2] (setting [7]) it was -7%; in experiment [2] (setting [8]), 23%; in experiment [2] (at 50.0 µM), 44.5%. The growth inhibition in experiment [3] (setting [7]) is -3%; in experiment [3] (setting [8]), 27%; in experiment [3] (at 50.0 µM), 10.6%; in experiment [4] (setting [7]), -10%; in experiment [4] (setting [8]), 39%; in experiment [4] (at 50.0 µM), 90.7% (active). In addition, the growth inhibition in experiment [5] (setting [7]) was -8%; in experiment [5] (setting [8]) it was 17%; in experiment [5] (at 50.0 µM), 9.95%; in experiment [6] (setting [7]), -5%; in experiment [6] (setting [8]), 45%; in experiment [6] (at 50.0 µM) it was 39.6%.

For `CC1CC(C)CC(C(O)(C(=O)O)C2CC(C)CC(C)C2)C1` (configuration not stated), the growth inhibition is 23% in experiment [1] (setting [7]); 99% (active) in experiment [1] (setting [8]); 99.2% (active) in experiment [1] (at 50.0 µM); 18% in experiment [2] (setting [7]); 99% (active) in experiment [2] (setting [8]); 97% (active) in experiment [2] (at 50.0 µM). Also, the growth inhibition in experiment [3] (setting [7]) is 10%; in experiment [3] (setting [8]), 99% (active); in experiment [3] (at 50.0 µM), 99.5% (active); in experiment [4] (setting [7]) it was 82% (active); in experiment [4] (setting [8]), 100% (active); in experiment [4] (at 50.0 µM), 78.5% (active). In addition, the growth inhibition in experiment [5] (setting [7]) was 29%; in experiment [5] (setting [8]), -34%; in experiment [5] (at 50.0 µM), 94% (active); in experiment [6] (setting [7]) it was 18%; in experiment [6] (setting [8]) it was 99% (active); in experiment [6] (at 50.0 µM) it was 99.5% (active).

The record behind these values is PubChem BioAssay (NCI).
